In PubChem BioAssay (NCI):
About 83,000 compounds went through this panel and 20% of them were active in at least one assay; those are over-represented in the sample as a whole.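 Cell lines were cultured in 96-well plates, exposed to a single compound concentration, and assessed for percent growth 48 hours later.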

Assays:
Experiment in all cases: NCI-60 one-dose screen, 48 h (100 = growth as untreated, 0 = no growth, -100 = all killed)
Conditions in all cases: 10 µM unless noted; active = growth percent below 10; inactive = the rest
T-47D breast = system: T-47D breast
MDA-MB-435 melanoma = system: MDA-MB-435 melanoma
SW-620 colon = system: SW-620 colon
MCF7 breast = system: MCF7 breast
HCT-116 colon = system: HCT-116 colon
HCC-2998 colon = system: HCC-2998 colon
KM12 colon = system: KM12 colon
BT-549 breast = system: BT-549 breast

Measured: growth

NC(=O)OCCO
inactive: T-47D breast 94.4% | MDA-MB-435 melanoma 111% | SW-620 colon 106% | MCF7 breast 92.9% | HCT-116 colon 90.6% | HCC-2998 colon 97.9% | KM12 colon 98.7%

C=CCC(OC(C)=O)c1ccc(OC)c(OC)c1 (stereo not given)
inactive: T-47D breast 112% | BT-549 breast 116% | MDA-MB-435 melanoma 110% | SW-620 colon 98% | HCT-116 colon 103% | KM12 colon 99%

O=c1cc(C(F)(F)F)[nH]c(=S)[nH]1
inactive: T-47D breast 97.7% | BT-549 breast 122% | MDA-MB-435 melanoma 106% | MCF7 breast 94.9% | HCT-116 colon 112% | HCC-2998 colon 117% | KM12 colon 103%

O=S(=O)(OCCOS(=O)(=O)c1ccccc1)c1ccccc1
inactive: T-47D breast 105% | MDA-MB-435 melanoma 107% | SW-620 colon 102% | MCF7 breast 88% | HCT-116 colon 87.4% | HCC-2998 colon 72.8% | KM12 colon 101%

COC(=O)Cc1cc(COC(C)=O)ccc1C
inactive: T-47D breast 110% | MDA-MB-435 melanoma 116% | SW-620 colon 110% | MCF7 breast 106% | HCT-116 colon 104% | HCC-2998 colon 106% | KM12 colon 114%

CN1C(=O)NC(c2ccc(Cl)cc2)(c2ccc(Cl)cc2)C1=O
inactive: T-47D breast 94.2% | MDA-MB-435 melanoma 97.3% | SW-620 colon 103% | MCF7 breast 102% | HCT-116 colon 88.2% | HCC-2998 colon 101% | KM12 colon 87.9%

O=[N+]([O-])c1c(Cl)ncnc1Cl
inactive: T-47D breast 117% | BT-549 breast 106% | SW-620 colon 95.3% | MCF7 breast 95.2% | HCT-116 colon 115% | HCC-2998 colon 121% | KM12 colon 102%

CCC(=O)Oc1ccc2ccccc2c1
inactive: T-47D breast 74.9% | MDA-MB-435 melanoma 101% | SW-620 colon 85.7% | MCF7 breast 101% | HCT-116 colon 102% | HCC-2998 colon 88.7% | KM12 colon 99.6%

O=c1[nH]c(=O)c2cc(Cl)cc(Cl)c2[nH]1
inactive: T-47D breast 111% | BT-549 breast 91.4% | MDA-MB-435 melanoma 113% | SW-620 colon 105% | HCT-116 colon 98.3% | KM12 colon 106%

O=C1NCC2CCCC1C2 (stereo not given)
inactive: T-47D breast 118% | BT-549 breast 98.3% | MDA-MB-435 melanoma 112% | SW-620 colon 120% | HCT-116 colon 101% | HCC-2998 colon 93.1% | KM12 colon 107%

Oc1ccc(N=Cc2ccc(OCc3ccccc3)cc2)cc1
inactive: T-47D breast 103% | MDA-MB-435 melanoma 88.4% | SW-620 colon 96.1% | MCF7 breast 99.1% | HCT-116 colon 106% | HCC-2998 colon 112% | KM12 colon 92.8%
